E coli growth-1: E. coli V3065 growth inhibition, primary screen, counter-screen for AddAB inhibitor project, absorbance, OD600 | 18 h | inhibition, % at 11.9 µM | 0.27% of 330,000 active;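 active means inhibition above the campaign's mean inhibition across all tested compounds plus 3 SD, cut at about 9.9% in these data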;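 further: uninfected addAB+ strain grown without phage in ampicillin broth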
AddAB inh: growth inhibition of E. coli expressing H. pylori AddAB, primary screen, AddAB inhibitor project, absorbance; inhibition, % at 11.9 µM; 0.29% of 330,000 active; AID 435030, 2010; in the data active means inhibition above about 12%
E coli growth-2: E. coli growth inhibition, primary screen, OD600 | Escherichia coli growth, 23 h; hits give low values | OD600 absorbance (test concentration not listed) | AID 1053175, 2014 | 0.21% of 330,000 active;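 active means OD600 absorbance below the run mean of sample wells minus 3.6 SD, in any replicate, cut at about 0.56 in these data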
Tat export inh: E. coli Tat export inhibitors, primary screen, MC4100, TorA-mCherry reporter, fluorescence, single point; inhibition, % at 10 µM; 0.036% of 340,000 active;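 active means mean replicate inhibition at least 50% and at least half of replicates individually reaching 50%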;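 further: exported cargo escapes ClpAP degradation while cytoplasmic cargo is degraded and loses fluorescence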
phage Ecoli inh: growth loss of phage-infected E. coli, primary screen, RecBCD inhibitor project, absorbance, with phage, HTS; AID 651602, 2012; 0.26% of 360,000 active; inhibition, % at 11.9 µM; in the data active means inhibition above about 11%
AddAB confirm: growth loss of phage-infected E. coli expressing H. pylori AddAB, confirmation, AddAB inhibitor project, absorbance, E. coli V3065, T4 phage, triplicate | AID 488942, 2010 | inhibition, % at 11.9 µM | OD; T4 phage with gene 2 nonsense mutations | 64% of 880 active | shares compounds with AddAB inh;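 active means mean inhibition above a set limit taken from the earlier primary screen, cut at about 13% in these data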;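 further: higher means less bacterial growth since AddAB block lets phage replicate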
RecBCD counter: growth loss of RecBCD+ E. coli with mutant T4 phage, counter-screen for AddAB inhibitor project, absorbance, V66 E. coli | OD growth | shares compounds with AddAB inh | 73% of 880 active | inhibition, % at 11.9 µM;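 active means mean inhibition above the mean of solvent-only control wells plus 3 SD, cut at about 4% in these data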;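 further: optical density read after an 18 h incubation at 37 °C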
bact viab count: bacterial viability inhibition counter-screen, confirmation, counter-screen for AddAB inhibitor project, absorbance. shares compounds with AddAB inh. absorbance (AddAB counterscreen). inhibition, % at 11.9 µM. 35% of 880 active; in the data active means inhibition above about 25%
RecBCD conf: growth loss of phage-infected RecBCD+ E. coli, confirmation, RecBCD inhibitor project, absorbance, E. coli V66, T4 gene 2 phage; shares compounds with phage Ecoli inh; E. coli V66 + T4 2- phage, growth OD; inhibition, % at 11.9 µM; 45% of 890 active; AID 651982, 2013;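 active means mean inhibition over triplicates exceeding the hit threshold derived in the original primary screen, cut at about 11% in these data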
Ecoli viability: E. coli viability inhibition, counter-screen for RecBCD inhibitor project, absorbance, high throughput. shares compounds with phage Ecoli inh. absorbance (OD) growth. 29% of 890 active. inhibition, % at 11.9 µM; in the data active means inhibition above about 20%;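 further: E. coli strain V66 grown with compound alone and no phage infection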
AddAB counter: growth loss of phage-infected AddAB-carrying E. coli, confirmation, counter-screen for RecBCD inhibitor project, absorbance, E. coli V3065, T4 phage; inhibition, % at 11.9 µM; shares compounds with phage Ecoli inh; 45% of 890 active; E. coli expressing H. pylori AddAB + T4 phage, OD growth; gene 2 mutant T4, recBCD-deleted host;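 active means mean inhibition above the solvent-only control wells' mean plus 3 SD, cut at about 22% in these data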;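 further: higher means less bacterial growth from phage killing when AddAB is blocked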
Numbers stand for hits; n = inactive; x = not tested or not shown; ! = not active in a repeat. Hits are enriched below; roughly 0.5% of the tested compounds scored in any of these assays.

SMILES	E coli growth-1	AddAB inh	E coli growth-2	Tat export inh	phage Ecoli inh	RecBCD conf	Ecoli viability	AddAB counter	others
CC(=O)c1c(C)n([O-])c2cc(F)c(F)cc2[n+]1=O	52.8	63.2	0.111	n	21.9	23.4	31.1	91.4	AddAB confirm=98.0;RecBCD counter=25.8;bact viab count=88.3
C#CCCOC(=O)N1C2=NC(C(=O)OC)=C(C(=O)OC)C3N(C)c4ccccc4[C@]23CC1CO (stereo partly specified)	x	x	n	x	x	x	x	x
CCCC(=O)NC(c1cccs1)c1cc(Cl)c2cccnc2c1O (stereo unspecified)	29	27	n	n	21	11	n	n	AddAB confirm=23;RecBCD counter=20;bact viab count=n
CC(C)NC(=O)N(C)CC1Oc2ccc(NC(=O)Nc3ccccc3)cc2C(=O)N(C(C)CO)CC1C (stereo unspecified)	x	x	n	x	x	x	x	x
CCOc1ccc(N2CC(C(=O)NCCN3C(=O)S/C(=C\c4ccc(OC)cc4)C3=O)CC2=O)cc1 (stereo unspecified)	n	n	n	n	n	x	x	x
Cc1sc2ncnc(N/N=C/c3cccc(O)c3)c2c1C	n	n	x	n	n	x	x	x
O=C1c2cccc3c([N+](=O)[O-])ccc(c23)C(=O)N1c1ccccn1	n	n	n	n	n	x	x	x
Cc1nnc(NCCc2ccccc2)c2ccccc12	15	18	n	n	13	n	n	n	AddAB confirm=n;RecBCD counter=8.5;bact viab count=n
O=C(NNC(=O)c1ccccc1O)c1ccc(Cl)c(S(=O)(=O)N2CCc3ccccc32)c1	14	19	n	n	16	n	n	n	AddAB confirm=n;RecBCD counter=8.3;bact viab count=n
COc1ccc(-c2oc3cc(OC(C)=O)cc(OC(C)=O)c3c(=O)c2OC)cc1	x	x	n	n	n	x	x	x
CS(=O)(=O)c1ccc([C@@H](O)[C@@H](CO)NC(=O)C(Cl)Cl)cc1	29	29	x	n	27	35	25	n	AddAB confirm=n;RecBCD counter=27;bact viab count=n
CC[n+]1ccccc1/C=C1\Sc2ccc(C)cc2N1C	n	n	n	n	n	x	x	x
Cc1cccc(C)c1OCc1cc(C(=O)N(C)Cc2nc3ccccc3[nH]2)no1	16.5	26.0	n	n	14.3	n	n	38.5	AddAB confirm=18.8;RecBCD counter=11.3;bact viab count=n
Cc1cc([N+](=O)[O-])nn1Cc1ccc(C(=O)N/N=C/c2ccc(O)cc2O)cc1	20	19	x	n	17	n	n	n	AddAB confirm=23;RecBCD counter=19;bact viab count=n
CC(=O)NC(c1ccccc1)c1cc(Cl)c2cccnc2c1O (stereo unspecified)	18	17	n	n	13	n	n	n	AddAB confirm=n;RecBCD counter=15;bact viab count=n
COC(=O)[C@@]1(Cc2ccc(OC)cc2)C2c3cc(C(=O)N(C)C)n(Cc4c(CO)[nH]cc(C)c4=O)c3CC2CN1C(=O)c1ccccc1 (stereo partly specified)	x	x	n	x	x	x	x	x
CSc1ccc(C=Nn2c(COc3ccccc3)n[nH]c2=S)cc1	x	x	n	x	x	x	x	x
CCOC(=O)C1C2COc3ccccc3C2N2C(=O)c3cc(F)ccc3NC(=O)[C@@]12C (stereo partly specified)	x	x	n	x	x	x	x	x
Oc1cc(-c2ccncc2)cc2cccnc12	n	n	n	n	n	x	x	x
CCSc1nsc(NC(=O)Nc2cccc(F)c2)n1	25.4	18.5	x	n	14.7	16.1	n	22.0	AddAB confirm=13.2;RecBCD counter=15.8;bact viab count=n
COc1ccc(N2C(=O)CSC2=NC(=S)Nc2ccccc2)cc1	x	x	n	x	x	x	x	x
COc1cc(-c2cc(=O)c3c(O)c(OC)c(OC)c(O)c3o2)ccc1O	n	n	n	n	n	x	x	x
O=C(C=Cc1ccccc1O)c1ccccc1O	x	x	n	n	n	x	x	x
Oc1c(C(Nc2nc3ccccc3s2)c2ccco2)ccc2cccnc12 (stereo unspecified)	21.2	19.3	n	n	14.5	n	n	n	AddAB confirm=13.6;RecBCD counter=13.3;bact viab count=n
c1cnc2c(c1)ccc1cccnc12	12!	12!	0.33	n	12	n	n	n	AddAB confirm=13;RecBCD counter=20;bact viab count=n
SMILES	E coli growth-1	AddAB inh	E coli growth-2	Tat export inh	phage Ecoli inh	RecBCD conf	Ecoli viability	AddAB counter	others
Cc1ccc(CNC(=O)c2ccc3c(=O)c(O)c(-c4ccc(C)cc4)[nH]c3c2)cc1	20.0	16.9	n	n	17.3	11.0	n	n	AddAB confirm=20.9;RecBCD counter=18.6;bact viab count=n
CCn1cc(C(=O)NCCN(C)C)c(=O)c2cc(F)c(N3CCN(C)CC3)cc21	98	101	0.052	n	96	49	87	99	AddAB confirm=104;RecBCD counter=99;bact viab count=104
CCCC=C1CCCOC(C(=O)NCc2cc(C)n(C)n2)(C(F)(F)F)C1 (stereo unspecified)	x	x	n	x	x	x	x	x
CCC(=O)NC(c1cccs1)c1ccc2cccnc2c1O (stereo unspecified)	20	21	n	n	19	n	n	n	AddAB confirm=n;RecBCD counter=17;bact viab count=n
O=c1[nH]c(=O)n([C@H]2C[C@H](O)[C@@H](CO)O2)cc1C(F)(F)F	n	13	x	n	11	17	n	26	AddAB confirm=40;RecBCD counter=9.6;bact viab count=n
N#C/C(=C(/O)c1ccc([N+](=O)[O-])o1)c1nc2ccccc2[nH]1	13.5	19.2	0.466	n	13.4	34.9	64.0	100.6	AddAB confirm=95.8;RecBCD counter=63.2;bact viab count=97.8
N#CC1=C(N)OC2=C(C(=O)CC(c3ccccc3)C2)C1c1ccoc1 (stereo unspecified)	n	n	n	n	n	x	x	x
CCCC(=O)NC(c1ccco1)c1cc(Cl)c2cccnc2c1O (stereo unspecified)	14	16	n	n	21	11	n	24	AddAB confirm=22;RecBCD counter=21;bact viab count=n
O=C(NN=C/C=C/c1ccc2c(c1)OCO2)C(O)c1ccccc1 (stereo unspecified)	x	x	n	x	x	x	x	x
Nc1nc(F)nc2c1ncn2[C@@H]1O[C@H](CO)[C@@H](O)[C@H]1O	75	75	x	n	68	70	63	78	AddAB confirm=74;RecBCD counter=64;bact viab count=77
Oc1ccc2ccccc2c1N=Nc1ccccn1	31	26	n	n	27	23	27	30	AddAB confirm=27;RecBCD counter=25;bact viab count=n
CC(CCc1ccco1)NC(=O)Cn1ncc2c(=O)oc3ccccc3c21 (stereo unspecified)	n	n	n	n	99	n	n	n
CCCNC(=O)c1cn(CC)c2cc(N3CCN(C)CC3)c(F)cc2c1=O	100	98	0.049	81	100	103	104	103	AddAB confirm=102;RecBCD counter=101;bact viab count=101
COc1cc2nc(N(C)C)nc(N)c2cc1OC	n	n	n	n	n	x	x	x
COC(=O)c1ccc(COc2ccc(C=NNC(N)=S)cc2)o1	x	x	n	x	x	x	x	x
Nc1ncnc2c1ncn2[C@H]1CC[C@@H](CO)O1	75	76	0.36	n	53	60	55	88	AddAB confirm=94;RecBCD counter=48;bact viab count=89
Cc1c(Cl)cccc1NC(=S)N1CCN(c2ncccn2)CC1	n	n	n	n	n	x	x	x
O=C1c2cc(Cl)ccc2-c2c(O)cc(Cl)cc21	x	x	n	n	13	n	n	n
CC(C)(C)CN1C(=O)C(=O)NCC1Cc1ccc(O)cc1 (stereo unspecified)	x	x	n	x	x	x	x	x
